From ChEMBL document CHEMBL1157539, “Thousands of chemical starting points for antimalarial lead identification” (Nature, 2010)

What follows are compounds tested on Plasmodium falciparum (assay: GSK_TCMDC: Inhibition of Plasmodium falciparum 3D7 in whole red blood cells, using parasite LDH activity as an index of growth. Test compounds present at 2uM).
Type: functional

Compound	Inhibition
COc1ccc2c(=O)c(I)c(C)[nH]c2c1	96%
COCCNc1nc(N2CCC(CNC(=O)c3ccc(-c4ccc(C(=O)N(C)C)cc4C)cc3)CC2)nc2cc(OC)c(OC)cc12	98%
CCCc1ccc(NC(=O)c2cccc(CN3CCCN(Cc4cccc(O)c4)CC3)c2)cc1.O=C(O)C(F)(F)F	97%
Cc1cc(C2CCN(CCCCNC(=O)c3ccc(NC(=O)c4ccc(Cl)cc4)cc3)CC2)c(C)cc1OCc1ccccn1.Cl	96%
COc1ccc(CNC(=O)NC2CCN(c3ccnc(Nc4ccc(F)cc4)n3)C2)cc1 (configuration not stated)	91%
Cc1ccc(Oc2ccc(CNc3nc(Nc4cccc(F)c4)nc(Nc4cccc(F)c4)n3)cc2)cc1	86%
CN1CC[C@@H](Oc2cc(NC(=O)Nc3ccc(Cl)c(C(F)(F)F)c3)ccc2Cl)C1	100%
Cc1[nH]c2ccc(C#N)cc2c(=O)c1Br	91%
Cc1[nH]c(C)c(-c2ccc(-c3ccccc3F)nc2)c(=O)c1Br	97%
O=C(NC1CCCCN(Cc2ccccc2O)C1)c1ccc(-c2ccccc2)cc1.O=C(O)C(F)(F)F (configuration not stated)	97%
CCCn1c(O)nnc1SCC(=O)Nc1cc(Cl)ccc1Cl	88%
CCN1CCC(NCc2ccc(-c3ccc(Cl)cc3)cc2)CC1	100%
NCC1CCCN1Cc1ccc(-c2cccc(-c3nc4cc(C(F)(F)F)ccc4[nH]3)c2)cc1.O=C(O)C(F)(F)F (configuration not stated)	99%
Cn1nccc1C(=O)NCCNCc1ccc(-c2cccc(-c3nc4cc(C(F)(F)F)ccc4[nH]3)c2)cc1.O=C(O)C(F)(F)F	100%
Cc1ccc(Nc2nccc(N(C)c3ccc4c(c3)nc(NC(=O)Cc3ccc(Cl)c(Cl)c3)n4C)n2)cc1S(N)(=O)=O.O=C(O)C(F)(F)F	94%
C=CCOc1ccc2ccccc2c1CNCCCCCCNCc1c(OCC=C)ccc2ccccc12.CS(=O)(=O)O	100%
O=C(NCCN1CCOCC1)c1ccc(-c2ccc(CNCCCc3ccccc3)cc2)nc1.O=C(O)C(F)(F)F	97%
CC(C)NCc1ccc(-c2cccc(NC(=O)c3cccc(C#N)c3)c2)cc1.O=C(O)C(F)(F)F	100%
COc1ccc2nccc([C@@H](O)CN3CCC(NS(=O)(=O)c4cc5c(cc4Cl)SCC(=O)N5)CC3)c2c1.O=C(O)C(=O)O	88%
O=C(NC1CCN(Cc2ccccc2)C1)c1ccc(Nc2ccc(Br)cc2)nc1.O=C(O)C(F)(F)F (configuration not stated)	94%
Cc1cc(CNCCCCCCNCc2ccc(Cl)cc2)ccc1O	96%
O=C(Nc1ccc2c(c1)OCO2)c1cc(-c2cccnc2)nc2ccc(Cl)cc12	89%
O=C(Nc1ccc(C(F)(F)F)cc1)c1ccc(S(=O)(=O)NCC2CCCN(CC3CCCCC3)C2)cc1.O=C(O)C(F)(F)F (configuration not stated)	93%
Cc1ccc(-c2cc(C(=O)Nc3ccc(S(=O)(=O)N4CC(C)OC(C)C4)cc3)[nH]n2)c(O)c1 (configuration not stated)	91%
Cc1ccc(F)c(OCC2CCCN(c3ccc(C(=O)NC4CC4)cn3)C2)c1 (configuration not stated)	96%
COC(=O)c1cccc(OCCNC2CCN(C[C@H](O)c3ccnc4ccc(OC)cc34)CC2)c1.O=C(O)C(=O)O	100%
Cc1cc(NCc2ccc(F)cc2)nc2cc(O)ccc12	98%
